PubChem BioAssay
Results with a measured potency or affinity are listed apart. The source made the active and inactive calls. The rule behind the calls is not given here.

Biological target: Plasmodium falciparum protein kinase 6 (PK6, PF3D7_1337100) (UniProt Q8IDW1)
Assay: PfPK6 kinase inhibitors, biochemical, TCAMS library (AID 1159586)
Conditions: recombinant PfPK6, Kinase-Glo ATP depletion luminescence

Sequence of Plasmodium falciparum protein kinase 6 (PK6, PF3D7_1337100) (Q8IDW1 1-305): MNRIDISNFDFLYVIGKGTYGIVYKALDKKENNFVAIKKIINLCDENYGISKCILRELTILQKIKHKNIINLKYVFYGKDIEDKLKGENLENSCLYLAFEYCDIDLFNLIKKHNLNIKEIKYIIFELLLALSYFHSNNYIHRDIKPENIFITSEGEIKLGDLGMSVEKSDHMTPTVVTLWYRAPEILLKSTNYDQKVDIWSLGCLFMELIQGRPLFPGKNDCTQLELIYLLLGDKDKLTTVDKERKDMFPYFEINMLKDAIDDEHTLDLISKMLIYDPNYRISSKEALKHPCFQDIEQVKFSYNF

outcome, inactive:
COc1cc(NC(=O)c2sc(-c3ccc(Cl)cc3)cc2NC(=O)c2cccc(N(C)C)c2)ccc1OCCN1CCCC1, O=C(Nc1ccc(F)c([N+](=O)[O-])c1)Nc1cc(C(F)(F)F)ccc1Cl, COc1cc(CN2CCC(C(=O)Nc3ccc(-c4cccc(C)c4)cc3)CC2)ccc1O, CN1CCN(c2ccnc3ccc(NC(=O)N(C)c4ccc(Cl)c(Cl)c4)cc23)CC1, CCCCc1ccc(C(=O)Nc2ccc3nc(N4CCN(C)CC4)cc(C)c3c2)cc1, Cc1cc2nc(/N=C(\N)NC(=O)NC3CCCCC3)nc(C)c2cc1C, CC(C)N1CCN(C(CN2CCN(CCCOc3ccc(-c4ccccc4)cc3)CC2)c2ccc(F)cc2)CC1 (stereo not given), COc1cc2nc(N(C)C)nc(Nc3ccc(OCc4ccccc4)cc3)c2cc1OC, COc1ccccc1-c1cc(C(=O)N2CCN(S(=O)(=O)c3ccc(C)cc3)CC2)[nH]n1, Cc1noc(C)c1-c1cccc(CNCc2cccc(-c3ccc(-c4nc5ccccc5[nH]4)s3)c2)c1, CNC(=O)NC1=NC(C)(C)N(OCc2ccc(Cl)c(Cl)c2)C(NC(=O)NC)=N1, CSC1=NC2(CC(c3cccc(C)c3)c3cc(Cl)c(O)cc3O2)CC(C)(C)N1 (stereo not given), Cc1ccc(F)c(OC2CCN(c3ccc(C(=O)NC4CC4)cn3)CC2)c1, Nc1cccc(CNCc2cccc(-c3ccc(-c4nc5ccc(C(F)(F)F)cc5[nH]4)cc3)c2)c1, CCCCCCCCn1ccc(=N)cc1, CC(C)N1CCCN(C(=O)C2CCN(c3ccc(C(=O)N4CCCC4)cn3)CC2)CC1, COc1ccc2nc(C)cc(Nc3ccc(Oc4ccc5ccccc5c4)c(Cl)c3)c2c1, CCOc1ccc2c(NN=Cc3cccc(Cl)c3)cc(C)nc2c1, Nc1nc(N)c2cc(Sc3ccc4ccccc4c3)ccc2n1, COC(=O)c1ccc2nc(-c3ccc(/C=C/C(=O)NC4CCN(Cc5ccccc5)CC4)cc3)[nH]c2c1, O=C(NC1CC1)c1cnc(N2CCC(OCc3ccccc3)CC2)c(Cl)c1, C[C@@H](COc1ccc(-c2ccccc2)cc1)CON1C(N)=NC(N)=NC1(C)C, Cc1ccc2nc(Nc3ccc(Nc4nc5ccc(C)cc5[nH]4)c(C)c3)[nH]c2c1, Cc1cc(N2CCOCC2)nc2ccc(NC(=O)c3cccc([N+](=O)[O-])c3)cc12, Cc1cc(C2CCN(CCCCNC(=O)c3ccc(NC(=O)c4ccc(Cl)cc4)cc3)CC2)c(C)cc1OCc1ccncc1, N#Cc1ccc(C=Cc2nccc3c2[nH]c2ccccc23)cc1, Cc1ccc(F)cc1-c1cc(N2CCCN(C(=O)c3ccc(Br)o3)CC2)ncn1, CS(=O)(=O)c1cc2c(Nc3ccc(N4CCOCC4)cc3)c(C(N)=O)cnc2cc1Br, Cc1ccc(Cn2ncc(N3CCC(N)CC3)c(Cl)c2=O)cc1NC(=O)Nc1ccc(-c2ccccc2)cc1, COc1ccc(C=C2SC(=O)NC2=Nc2ccccc2)c(OC)c1, Cc1nnsc1C(=O)Nc1ccc(-c2ccc(-c3nc4ccccc4[nH]3)s2)cc1, C=CCc1cc(Br)ccc1OCCCON1C(N)=NC(N)=NC1(C)C, CCOc1c(OC)ccc2c1CCN(CCN1CCC(CNC(=O)c3ccc(-c4ccc(C(F)(F)F)cc4)cc3)CC1)C2, C(=N\Nc1nccc2sc(-c3cccnc3)cc12)/c1ccncc1, O=C(C=Cc1ccc(Cl)c(Cl)c1)NCCCCCN1CCCC(CCCNS(=O)(=O)c2ccc(Br)cc2)C1 (stereo not given), COc1cc(OCCCN(C)Cc2ccc(OC)c(OC)c2)ccc1NC(=O)c1cccc2c(=O)c3cccc(F)c3[nH]c12, Cc1ccc(NC(=O)NC2CCN(CCCCCNC(=O)[C@@H]3C[C@H]3c3ccc(Cl)c(Cl)c3)CC2)cc1, CN(C)S(=O)(=O)c1cc(-c2ccc3nccc(-c4cccc(S(N)(=O)=O)c4)c3c2)cnc1N, O=S(=O)(c1cc(Cl)ccc1Cl)N1CCCCC(c2ccc(C(F)(F)F)cc2)=N1, Oc1cccc(-c2nc(-c3ccccc3)c(-c3ccc(Oc4ccc(-c5[nH]c(-c6cccc(O)c6)nc5-c5ccccc5)cc4)cc3)[nH]2)c1
